34 compounds from the supplement of paper PMC3842684 can be followed below.

In experiment [1] the test system is P. falciparum NF54-pfs16-GFP early (I-III) stage gametocytes. Kind of experiment: relative % inhibition of viable gametocyte number; higher = more gametocytocidal. The settings on record: stage: early (I-III) gametocyte, incubation 72 h. The gist of the method:
(§1)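 Compound was tested in duplicate at 5 or 0.5 µM on magnet-isolated NF54 pfs16-GFP gametocytes, taken either early (I/IIa, day 2) or late (day 8) and plated at 10% parasitaemia, 0.1% haematocrit. Incubation ran 72 h at 37°C, 5% CO2, 5% O2, followed by overnight MitoTracker Red staining and confocal imaging. Relative inhibition, based on counts of elongated GFP objects with above-cut-off MitoTracker signal, was normalised to in-plate vehicle and positive-control wells.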

Experiment [2] deals with P. falciparum NF54-pfs16-GFP late (IV-V) stage gametocytes. The experiment is described as above. The settings on record: stage: late (IV-V) gametocyte, incubation 72 h. The gist of the method: as §1

Take `CC(C)(C)c1ccc(O)c(CNC2CCCCC2)c1`: the relative % inhibition was 89.9% in experiment [1] (0.5 µM), 90.6% in experiment [1] (5 µM), 61.1% in experiment [2] (0.5 µM) and 81% in experiment [2] (5 µM).

Take `OC(CNC1CCCCC1)Cn1c2ccc(I)cc2c2cc(I)ccc21` (stereo unspecified): the relative % inhibition in experiment [1] (0.5 µM) came out at 60.7%; in experiment [1] (5 µM), 95.2%; in experiment [2] (0.5 µM), 84.7%; in experiment [2] (5 µM), 98.5%.

Take `COc1ccc(C2N(C)c3ccccc3N2C)cc1`: the relative % inhibition in experiment [1] (0.5 µM) was 24.6%; in experiment [1] (5 µM), 30.9%; in experiment [2] (0.5 µM) it was 17.9%; in experiment [2] (5 µM) it was -2.47%.

As for `CCCCN(CCCC)S(=O)(=O)c1ccc(NC(=O)c2ccco2)cc1`, the relative % inhibition was determined as 16.5% in experiment [1] (0.5 µM), 7.65% in experiment [1] (5 µM), 7.52% in experiment [2] (0.5 µM) and 1% in experiment [2] (5 µM).

Turning to `CCn1c(CN2CCN(Cc3ccccc3)CC2)nc2cc(NC(=O)c3cccs3)ccc21`, the relative % inhibition is -11.6% in experiment [1] (0.5 µM), 9.85% in experiment [1] (5 µM), 28.5% in experiment [2] (0.5 µM) and 50.7% in experiment [2] (5 µM).

For the compound `COc1cccc(C(=O)Nc2ccc(-c3nc4ccccc4[nH]3)cc2)c1`, the relative % inhibition in experiment [1] (0.5 µM) is 12.4%; in experiment [1] (5 µM), -15.3%; in experiment [2] (0.5 µM), 20%; in experiment [2] (5 µM), -5.77%.

For the compound `CCCOCc1cc(CN2CCN(c3cccc(Cl)c3)CC2)c(O)c2ncccc12`, the relative % inhibition was 14% in experiment [1] (0.5 µM), 91.3% in experiment [1] (5 µM), -7.95% in experiment [2] (0.5 µM) and 102% in experiment [2] (5 µM).

Consider `OC(CNC1CCCCC1)Cn1c2ccccc2c2ccccc21` (stereo unspecified), for which the relative % inhibition in experiment [1] (0.5 µM) amounted to 14.8%; in experiment [1] (5 µM), 66%; in experiment [2] (0.5 µM), 49.9%; in experiment [2] (5 µM), 104%.

Take `Cc1ccc(N2C(=O)C3C(C2=O)C2(c4ccccc4)C(=O)C3(c3ccccc3)C(c3ccccc3)=C2c2ccccc2)cc1` (stereo unspecified): the relative % inhibition in experiment [1] (0.5 µM) worked out at 20.5%; in experiment [1] (5 µM), 53.3%; in experiment [2] (0.5 µM), 45.4%; in experiment [2] (5 µM) it was 58.1%.

Turning to `CCOc1ccccc1NC(=O)CN1CCN(C(=O)c2ccco2)CC1`, the relative % inhibition in experiment [1] (0.5 µM) is 11.3%; in experiment [1] (5 µM), 9%; in experiment [2] (0.5 µM), -18.2%; in experiment [2] (5 µM), -2.45%.

Regarding `CCOc1ccc(Nc2c3ccccc3nc3ccccc23)cc1`, the relative % inhibition was -20.8% in experiment [1] (0.5 µM), 84% in experiment [1] (5 µM), 8.64% in experiment [2] (0.5 µM) and 20.9% in experiment [2] (5 µM).

For the compound `Oc1ccccc1CN1CCC2(CCCN(Cc3ccccc3F)C2)C1` (stereo unspecified), the relative % inhibition was 32.5% in experiment [1] (0.5 µM), 93.8% in experiment [1] (5 µM), 34.9% in experiment [2] (0.5 µM) and 61.2% in experiment [2] (5 µM).

With `COc1ccc2sc(N(Cc3cccnc3)C(=O)c3ccc(C#N)cc3)nc2c1`, the relative % inhibition in experiment [1] (0.5 µM) is 9.23%; in experiment [1] (5 µM), 7.65%; in experiment [2] (0.5 µM) it was -14.5%; in experiment [2] (5 µM), 8.48%.

Regarding `CCOC(=O)C1CCN(C(=O)CN2C(=O)c3ccccc3C2c2c[nH]c3ccccc23)CC1` (stereo unspecified), the relative % inhibition is 7.45% in experiment [1] (0.5 µM), 98.3% in experiment [1] (5 µM), 28.9% in experiment [2] (0.5 µM) and 63.3% in experiment [2] (5 µM).

Consider `COc1ccc(-n2ccnc2SCC(=O)Nc2cc(C)ccc2C)c(OC)c1`, for which the relative % inhibition is 3.61% in experiment [1] (0.5 µM), -5.2% in experiment [1] (5 µM), -4.39% in experiment [2] (0.5 µM) and 15.9% in experiment [2] (5 µM).

In the case of `Cc1ccc(-c2cc3nc4c(c(O)n3n2)CCCC4)cc1`, the relative % inhibition in experiment [1] (0.5 µM) was 5.35%; in experiment [1] (5 µM), -1.24%; in experiment [2] (0.5 µM) it was 4.75%; in experiment [2] (5 µM) it was 9.04%.

Regarding `COc1ccc(C(=O)C2CC2c2ccc(Cl)cc2)cc1` (stereo unspecified), the relative % inhibition in experiment [1] (0.5 µM) came to 8.75%; in experiment [1] (5 µM), 79.1%; in experiment [2] (0.5 µM) it was 14.7%; in experiment [2] (5 µM), 48.3%.

As for `Cc1cc(NC(=O)c2cccc(C(F)(F)F)c2)n(-c2nc(-c3ccc4c(c3)OCO4)cs2)n1`, the relative % inhibition in experiment [1] (0.5 µM) is -23.4%; in experiment [1] (5 µM), -25.9%; in experiment [2] (0.5 µM), 18.8%; in experiment [2] (5 µM), 10.5%.

Take `COc1ccc(Nc2nc(NN=Cc3ccc(O)cc3)nc(Nc3ccc([N+](=O)[O-])cc3)n2)cc1`: the relative % inhibition in experiment [1] (0.5 µM) was -0.568%; in experiment [1] (5 µM), 101%; in experiment [2] (0.5 µM), -4.05%; in experiment [2] (5 µM), 31.8%.

In the case of `COc1ccc2nc(C)cc(Nc3cccc(O)c3)c2c1`, the relative % inhibition in experiment [1] (0.5 µM) is 2.97%; in experiment [1] (5 µM), 3.08%; in experiment [2] (0.5 µM) it was -18.7%; in experiment [2] (5 µM), -9.92%.

For the compound `Cn1c(=O)n(C)c2cc(CNCCNc3ccnc4cc(Cl)ccc34)ccc21`, the relative % inhibition was 86.6% in experiment [1] (0.5 µM), 29.6% in experiment [1] (5 µM), 37.6% in experiment [2] (0.5 µM) and 90.2% in experiment [2] (5 µM).

In the case of `Cc1cc(C)c2c(c1)OCN(Cc1ccccc1Cl)C2`, the relative % inhibition in experiment [1] (0.5 µM) was 59.9%; in experiment [1] (5 µM), 93.6%; in experiment [2] (0.5 µM), 31.1%; in experiment [2] (5 µM), 47.8%.

For the compound `COc1ccc(C=C2SC(=N)N(c3ccccc3OC)C2=O)cc1`, the relative % inhibition is 11% in experiment [1] (0.5 µM), 63.6% in experiment [1] (5 µM), 0% in experiment [2] (0.5 µM) and 67.5% in experiment [2] (5 µM).

With `C=CCc1c(C)nc2ccccc2c1O`, the relative % inhibition in experiment [1] (0.5 µM) amounted to 5.51%; in experiment [1] (5 µM), 13.3%; in experiment [2] (0.5 µM), 36.3%; in experiment [2] (5 µM) it was 53.7%.

Turning to `COc1ccc(C2c3ccc4ccccc4c3Oc3ncn(CCCn4ccnc4)c(=N)c32)cc1OC` (stereo unspecified), the relative % inhibition was 59.1% in experiment [1] (0.5 µM), -9.76% in experiment [1] (5 µM), 49.2% in experiment [2] (0.5 µM) and 74.6% in experiment [2] (5 µM).

For `N=c1n(CCN2CCCCC2)c2ccccc2n1CC(O)c1cccc(Br)c1` (stereo unspecified), the relative % inhibition in experiment [1] (0.5 µM) was 6.75%; in experiment [1] (5 µM) it was 94.5%; in experiment [2] (0.5 µM) it was 25.5%; in experiment [2] (5 µM), 55.6%.

For the compound `CCN(CC)c1ccc(NC(=O)c2cccs2)cc1`, the relative % inhibition in experiment [1] (0.5 µM) was -1.58%; in experiment [1] (5 µM), -23.9%; in experiment [2] (0.5 µM), 16.7%; in experiment [2] (5 µM), 43.6%.

For the compound `COc1cccc(C2(C)Nc3ccccc3-c3nc4ccccc4n32)c1` (stereo unspecified), the relative % inhibition in experiment [1] (0.5 µM) was -5.06%; in experiment [1] (5 µM) it was 5.7%; in experiment [2] (0.5 µM) it was 27.8%; in experiment [2] (5 µM), 16.2%.

As to `CCOc1ccc(C2N(C)c3ccccc3N2C)cc1`, the relative % inhibition was 5% in experiment [1] (0.5 µM), 15.9% in experiment [1] (5 µM), -6.22% in experiment [2] (0.5 µM) and -12.5% in experiment [2] (5 µM).

`Cc1ccc(CSCc2ccc(C(=O)NC3CC3)o2)cc1`: the relative % inhibition is 1.49% in experiment [1] (0.5 µM), -7.92% in experiment [1] (5 µM), 19.6% in experiment [2] (0.5 µM) and 43.1% in experiment [2] (5 µM).

Turning to `CCOC(=O)c1cnc2ccc(OC)cc2c1NCc1ccccc1`, the relative % inhibition turned out to be 26.4% in experiment [1] (0.5 µM), 17.1% in experiment [1] (5 µM), 10.1% in experiment [2] (0.5 µM) and 2.07% in experiment [2] (5 µM).

For `Cc1[nH]c(-c2ccc(F)cc2)cc1C(=O)NC1CCN(Cc2ccccc2)CC1`, the relative % inhibition in experiment [1] (0.5 µM) stood at 14.7%; in experiment [1] (5 µM) it was 75.3%; in experiment [2] (0.5 µM), 6.29%; in experiment [2] (5 µM) it was 15.4%.

Turning to `COc1ccc2nc(C)cc(Nc3ccccc3O)c2c1`, the relative % inhibition in experiment [1] (0.5 µM) was 6.33%; in experiment [1] (5 µM), 20.9%; in experiment [2] (0.5 µM), -7.14%; in experiment [2] (5 µM), 18.4%.

Regarding `Oc1ccc(-c2nc(-c3ccc4oc5ccc(-c6[nH]c(-c7ccc(O)cc7)nc6-c6ccccc6)cc5c4c3)c(-c3ccccc3)[nH]2)cc1`, the relative % inhibition in experiment [1] (0.5 µM) is 92.1%; in experiment [1] (5 µM), 107%; in experiment [2] (0.5 µM), 3.61%; in experiment [2] (5 µM) it was 52.7%.
